The whole screen tested about 39,000 compounds, of which about 3,300 (8.5%) were called active. This excerpt belongs to a sample that is enriched for actives.
What follows are compounds tested on HepG2 (assay: cytotoxicity call (relative viability < 0.9)). Conditions: 10 µM.
`COc1ccc(S(=O)(=O)N(C)C[C@@H]2Oc3c(NC(=O)c4cnccn4)cccc3C(=O)N([C@@H](C)CO)C[C@H]2C)cc1` was tested, and the cytotoxicity call was “inactive”.
`Cc1ccc(S(=O)(=O)Nc2ccc3c(c2)C(=O)N([C@@H](C)CO)C[C@H](C)[C@@H](CN(C)Cc2ccc(C(F)(F)F)cc2)OCCCC[C@H](C)O3)cc1` was tested, and the cytotoxicity call was “active”.
With `O=C(C[C@H]1C[C@H]2c3cc(NS(=O)(=O)c4ccc(F)cc4)ccc3O[C@H]2[C@H](CO)O1)NCc1cccc(F)c1` the cytotoxicity call was “inactive”.
`C[C@@H]1CCCCO[C@@H](CN(C)S(=O)(=O)c2ccc(Cl)cc2)[C@H](C)CN([C@@H](C)CO)C(=O)c2cc(NC(=O)CCC(F)(F)F)ccc2O1` was tested, and the cytotoxicity call was “active”.
In the case of `Cc1noc(C)c1S(=O)(=O)Nc1ccc2c(c1)CC(=O)N([C@H](C)CO)C[C@@H](C)[C@@H](CN(C)S(=O)(=O)c1cccs1)O2`, the cytotoxicity call was “inactive”.
In the case of `C[C@@H]1CN([C@H](C)CO)C(=O)c2cc(NC(=O)Nc3ccc(C(F)(F)F)cc3)ccc2O[C@@H](C)CCCCO[C@H]1CN(C)C(=O)Nc1ccc(C(F)(F)F)cc1`, the cytotoxicity call was “active”.
`Cc1ccc(S(=O)(=O)N(C)C[C@@H]2Oc3ccc(NS(=O)(=O)c4ccc(F)cc4)cc3CC(=O)N([C@H](C)CO)C[C@H]2C)cc1` was tested, and the cytotoxicity call was “inactive”.
For `C[C@H]1CCCCO[C@H](CN(C)Cc2ccc(C(F)(F)F)cc2)[C@@H](C)CN([C@@H](C)CO)C(=O)c2cc(NS(=O)(=O)c3ccc(Cl)cc3)ccc2O1`, the cytotoxicity call was “inactive”.
`C[C@@H]1CCCCO[C@@H](CN(C)C(=O)Cc2ccccc2)[C@@H](C)CN([C@@H](C)CO)C(=O)c2cc(NS(=O)(=O)c3ccc(Cl)cc3)ccc2O1` was tested, and the cytotoxicity call was “inactive”.
`C[C@H]1CN([C@@H](C)CO)C(=O)Cc2cc(NS(=O)(=O)c3cn(C)cn3)ccc2O[C@H]1CN(C)S(=O)(=O)c1ccc(F)cc1` was tested, and the cytotoxicity call was “inactive”.
`C[C@H](CO)N1C[C@H](C)[C@H](CN(C)Cc2ccc(-c3ccccc3)cc2)Oc2ccc(NC(=O)c3ccncc3)cc2CC1=O` was tested, and the cytotoxicity call was “inactive”.
`C[C@@H]1CCCCO[C@@H](CN(C)C(=O)Nc2ccccc2)[C@@H](C)CN([C@H](C)CO)C(=O)c2cc(NC(=O)Nc3cccc4ccccc34)ccc2O1` was tested, and the cytotoxicity call was “inactive”.
`Cc1ccc(S(=O)(=O)Nc2ccc3c(c2)CC(=O)N([C@@H](C)CO)C[C@@H](C)[C@H](CN(C)S(=O)(=O)c2ccc(F)cc2)O3)cc1` was tested, and the cytotoxicity call was “inactive”.
For `CC(C)(C)[S@@](=O)N1Cc2cc(C(=O)N3CCCCC3)nc(-c3cccc(-c4cccc(C#N)c4)c3)c2[C@H]1CCO`, the cytotoxicity call was “inactive”.
For `C=CC1CN2CCC1CC2C(O)c1ccnc2ccc(OC)cc12` (stereo not given), the cytotoxicity call was “inactive”.
In the case of `COc1ccc(NC(=O)N2C[C@H](O)COC[C@@H]3O[C@@H](CC(=O)NCc4ccccc4OC)CC[C@H]32)cc1`, the cytotoxicity call was “inactive”.
`CSc1nc(-c2ccccc2)cc(-c2cccs2)c1C#N` was tested, and the cytotoxicity call was “inactive”.
With `CC(C)NC(=O)Nc1ccc2c(c1)CC(=O)N([C@@H](C)CO)C[C@@H](C)[C@H](CN(C)S(=O)(=O)c1ccc(F)cc1)O2` the cytotoxicity call was “inactive”.
In the case of `O=C(C[C@H]1C=C[C@H](NC(=O)c2cnccn2)[C@H](CO)O1)NCc1ccccc1F`, the cytotoxicity call was “inactive”.
`Cc1noc(C)c1S(=O)(=O)N(C)C[C@@H]1OCc2cn(nn2)CCCC(=O)N([C@H](C)CO)C[C@@H]1C` was tested, and the cytotoxicity call was “inactive”.
`C[C@@H]1CN([C@@H](C)CO)C(=O)c2c(c3ccccc3n2C)-c2ccccc2CO[C@@H]1CN(C)C(=O)Nc1ccc(-c2ccccc2)cc1` was tested, and the cytotoxicity call was “inactive”.
With `CC(C)NC(=O)N(C)C[C@@H]1Oc2ccc(NC(=O)CCCN(C)C)cc2C(=O)N([C@@H](C)CO)C[C@@H]1C` the cytotoxicity call was “inactive”.
For `C[C@@H]1CN([C@H](C)CO)C(=O)c2cccc(NS(=O)(=O)c3ccccc3)c2O[C@@H]1CN(C)S(=O)(=O)c1ccccc1`, the cytotoxicity call was “inactive”.
`C[C@H](CO)N1C[C@H](C)[C@@H](CN(C)Cc2ccc(Oc3ccccc3)cc2)Oc2ccc(NS(=O)(=O)c3ccccc3)cc2CC1=O` was tested, and the cytotoxicity call was “inactive”.
In the case of `Cc1cc(C(=O)Nc2cccc3c2O[C@@H](CN(C)C(=O)Nc2ccc4c(c2)OCO4)[C@H](C)CN([C@@H](C)CO)C3=O)n(C)n1`, the cytotoxicity call was “inactive”.
In the case of `C[C@@H]1CCCCO[C@@H](CN(C)Cc2ccc(Cl)c(Cl)c2)[C@H](C)CN([C@@H](C)CO)C(=O)c2cc(NS(=O)(=O)c3ccc(Cl)cc3)ccc2O1`, the cytotoxicity call was “active”.
`CC1c2cccc(O)c2C(=O)C2=C(O)C3(O)C(=O)C(C(N)=O)=C(O)C(N(C)C)C3C(O)C21.Cl` (stereo not given) was tested, and the cytotoxicity call was “inactive”.
With `C[C@H]1CCCCO[C@@H](CN(C)Cc2ccncc2)[C@@H](C)CN([C@@H](C)CO)C(=O)c2cc(NC(=O)NC3CCCCC3)ccc2O1` the cytotoxicity call was “inactive”.
With `CC(C)NCC(O)c1ccc(O)c(O)c1.Cl` (stereo not given) the cytotoxicity call was “active”.
`C[C@@H]1CCCCO[C@@H](CN(C)C(=O)Nc2cccc3ccccc23)[C@@H](C)CN([C@H](C)CO)C(=O)c2cc(NC(=O)Nc3ccccc3)ccc2O1` was tested, and the cytotoxicity call was “inactive”.
With `CN(C)CCCNC(=O)C[C@@H]1C=C[C@H](NS(=O)(=O)c2ccccc2)[C@@H](CO)O1` the cytotoxicity call was “inactive”.
With `C[C@H]1CN([C@@H](C)CO)C(=O)c2cccc(NC(=O)c3ccncc3)c2O[C@@H]1CN(C)Cc1ccc2c(c1)OCO2` the cytotoxicity call was “inactive”.
For `Cc1ccc(S(=O)(=O)N(C)C[C@H]2Oc3ccc(NS(=O)(=O)c4c(C)noc4C)cc3CC(=O)N([C@@H](C)CO)C[C@@H]2C)cc1`, the cytotoxicity call was “inactive”.
In the case of `O=C(C[C@H]1C[C@@H]2c3cc(NC(=O)c4ccc5c(c4)OCO5)ccc3O[C@@H]2[C@H](CO)O1)NCC(F)(F)F`, the cytotoxicity call was “inactive”.
With `O=C1c2ccccc2C(=O)c2c1ccc(O)c2O` the cytotoxicity call was “inactive”.
For `CN(C)CCCCNC(=O)[C@@H]1C[C@@H]2C(=O)N[C@@H](CCCCN(C)C)C(=O)N2[C@@H]1c1cccc(OCCO)c1`, the cytotoxicity call was “inactive”.
For `C[C@H](CO)N1C[C@H](C)[C@@H](CN(C)Cc2ccc(Oc3ccccc3)cc2)Oc2ccc(NC(=O)Nc3ccc(C(F)(F)F)cc3)cc2CC1=O`, the cytotoxicity call was “active”.
With `C[C@H]1CN([C@@H](C)CO)C(=O)Cc2cc(NC(=O)Cc3cn(C)c4ccccc34)ccc2O[C@@H]1CN(C)Cc1ccc(-c2ccccc2)cc1` the cytotoxicity call was “inactive”.
With `C[C@H](CO)N1C[C@H](C)[C@@H](CN(C)Cc2ccccc2)OCCCC[C@H](C)Oc2ccc(NC(=O)Nc3cccc4ccccc34)cc2C1=O` the cytotoxicity call was “inactive”.
`COCC(=O)Nc1ccc2c(c1)OC[C@H](C)N(C(=O)Cc1cccnc1)C[C@H](C)[C@@H](OC)CN(C)C2=O` was tested, and the cytotoxicity call was “inactive”.
`C[C@@H]1CN([C@@H](C)CO)C(=O)c2cc(NC(=O)Nc3ccc(C(F)(F)F)cc3)ccc2O[C@@H]1CN(C)Cc1ccc(C(F)(F)F)cc1` was tested, and the cytotoxicity call was “active”.
`C[C@@H]1CN([C@H](C)CO)C(=O)c2cc(NC(=O)Nc3ccc4c(c3)OCO4)ccc2O[C@@H](C)CCCCO[C@@H]1CN(C)Cc1ccc2c(c1)OCO2` was tested, and the cytotoxicity call was “active”.
`C[C@@H]1CCCCO[C@@H](CN(C)C(=O)Nc2ccc3c(c2)OCO3)[C@H](C)CN([C@H](C)CO)C(=O)c2cc(NC(=O)c3ccccc3)ccc2O1` was tested, and the cytotoxicity call was “inactive”.
In the case of `CC(C)NC(=O)N(C)C[C@H]1Oc2ccc(NC(=O)CCC(F)(F)F)cc2C(=O)N([C@H](C)CO)C[C@H]1C`, the cytotoxicity call was “inactive”.
For `C[C@@H]1CCCCO[C@@H](CN(C)S(=O)(=O)c2cn(C)cn2)[C@H](C)CN([C@@H](C)CO)C(=O)c2cc(NS(=O)(=O)c3cn(C)cn3)ccc2O1`, the cytotoxicity call was “inactive”.
In the case of `C[C@H]1CN([C@@H](C)CO)S(=O)(=O)c2ccc(Br)cc2O[C@@H]1CN(C)C(=O)c1cnccn1`, the cytotoxicity call was “inactive”.
`Cc1nc(N)sc1-c1ccnc(Nc2ccc(N3CCOCC3)cc2)n1` was tested, and the cytotoxicity call was “active”.

Reference: the antibiotic and cytotoxicity screens of Wong et al. (2023)
